# Laboratory results as given in PubChem BioAssay (NCI).
# This is part of a sample that, as a whole, favours compounds with a hit. Of some 79,000 tested, about 15% had one in any assay. A number with no mark means an inactive call. Calls of active or inactive are those of the source. Rule as the data show it: active = growth inhibition above about 70%; inactive = the rest.
# Assays:
# [1] = NCI Yeast Anticancer Drug Screen. Data for the rad52 strain (AID 147);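 also: 0% = growth of vehicle-treated control cultures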; settings: S. cerevisiae rad52 mutant growth inhibition, active compounds read high
# Summary of the method: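 Here a repair-compromised yeast strain receives each compound; its growth is then quantified and normalised to vehicle-only controls.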
# [2] = NCI Yeast Anticancer Drug Screen. Data for the wt1 strain (AID 149);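 also: 0% = growth of vehicle-treated wt1 cultures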; settings: S. cerevisiae wt1 strain (SPY 50644) growth inhibition, active compounds read high
# Summary of the method: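 Readout: yeast growth inhibition, normalised to vehicle controls, in the wt1 strain exposed to test compounds.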
# [3] = NCI Yeast Anticancer Drug Screen. Data for the rad50EPP+ strain (AID 151);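 also: 0% = growth of vehicle-treated control cultures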; settings: S. cerevisiae rad50 mutant strain, active compounds read high
# Summary of the method: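 Read-out is yeast growth inhibition relative to vehicle; cells used were the rad50EPP+ strain.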
# [4] = NCI Yeast Anticancer Drug Screen. Data for the mgt1 strain (AID 153); settings: S. cerevisiae mgt1 mutant growth inhibition, active compounds read high
# Summary of the method: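 Measured: inhibition of mgt1 yeast growth by compound, normalized to vehicle-treated cultures.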
# [5] = NCI Yeast Anticancer Drug Screen. Data for the rad50 strain (AID 155);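 also: 0% = growth of vehicle-only cultures of the same strain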; settings: S. cerevisiae rad50 strain growth inhibition, active compounds read high
# Summary of the method: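 Compounds were tested on a yeast strain with an engineered DNA damage repair alteration; the reported value is growth inhibition normalised to vehicle treatment.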
# [6] = NCI Yeast Anticancer Drug Screen. Data for the mec2-1 strain (AID 157); settings: S. cerevisiae mec2-1 strain, active compounds read high
# Summary of the method: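 Using mec2-1 yeast: add compound, measure growth, express inhibition versus vehicle-treated cultures.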
# [7] = NCI Yeast Anticancer Drug Screen. Data for the rad14 strain (AID 159);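 also: 0% = growth of vehicle-treated control cultures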; settings: S. cerevisiae rad14 strain growth inhibition, active compounds read high
# Summary of the method: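 Compound-treated yeast with a defined DNA-repair lesion; growth inhibition normalised to vehicle-treated cultures.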
# [8] = NCI Yeast Anticancer Drug Screen. Data for the sgs1 mgt1 strain (AID 161);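 also: 0% = growth of cultures given vehicle only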; settings: S. cerevisiae sgs1 mgt1 strain, active compounds read high
# Summary of the method: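 Percent growth inhibition was derived by comparing compound-exposed mutant yeast with vehicle-exposed cultures. The strain carries alterations in DNA damage repair.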
# [9] = NCI Yeast Anticancer Drug Screen. Data for the CLN2oe strain (AID 163);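 also: 0% = growth of vehicle-only control cultures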; settings: S. cerevisiae CLN2oe strain, active compounds read high
# Summary of the method: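 Whole-cell yeast growth assay. A strain engineered for altered cell-cycle control received compound, and inhibition relative to vehicle-treated cultures was recorded.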
# [10] = NCI Yeast Anticancer Drug Screen. Data for the cln2 rad14 strain (AID 165);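 also: 0% = growth equal to vehicle treated cultures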; settings: S. cerevisiae cln2 rad14 strain, active compounds read high
# Summary of the method: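 Yeast strain cln2 rad14, bearing defects in cell cycle control and DNA repair, serves as the test system; values reflect growth inhibition compared with vehicle.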
# [11] = NCI Yeast Anticancer Drug Screen. Data for the bub3 strain (AID 167); settings: S. cerevisiae bub3 mutant strain, active compounds read high
# Summary of the method: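 Growth of a checkpoint-deficient yeast mutant is measured after compound exposure. Values represent inhibition relative to vehicle.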
# [12] = NCI Yeast Anticancer Drug Screen. Data for the wt2 strain (AID 169);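 also: 0% = growth of vehicle-treated yeast cultures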; settings: S. cerevisiae wt2 strain growth inhibition, active compounds read high
# Summary of the method: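 Treated yeast vs. vehicle-treated yeast: growth inhibition determined.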
# [13] = NCI Yeast Anticancer Drug Screen. Data for the mlh1 strain (AID 171);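 also: 0% = growth of vehicle-treated control cultures of the same strain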; settings: S. cerevisiae mlh1 strain growth inhibition, active compounds read high
# Summary of the method: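 A yeast strain with a defined genetic lesion serves as the test organism. Cultures receive compound or vehicle, and growth is measured.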
# [14] = NCI Yeast Anticancer Drug Screen. Data for the sgs1 strain (AID 173);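 also: 0% = growth of vehicle-only control cultures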; settings: S. cerevisiae sgs1 mutant, active compounds read high
# Summary of the method: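 A genetically defined yeast mutant is incubated with the test compound, and its growth is compared to that of the same strain given vehicle.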
# [15] = NCI Yeast Anticancer Drug Screen. Data for the mlh1 rad18 strain (AID 175); settings: S. cerevisiae mlh1 rad18 strain growth inhibition, active compounds read high
# Summary of the method: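 Steps: expose repair-defective yeast to compound; measure growth; express inhibition against vehicle-treated controls.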
# [16] = NCI Yeast Anticancer Drug Screen. Data for the rad18 strain (AID 177); settings: S. cerevisiae rad18 mutant growth inhibition, active compounds read high
# Summary of the method: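 Measured value is growth inhibition of a yeast strain bearing a DNA repair alteration, referenced to vehicle-treated cells.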
# [17] = at 5.0 µM (retest, dose inferred, filed as 0.5)
# [18] = at 50.0 µM (retest, dose inferred, filed as 5.0)
compound,measurement,setting,value
CC1(C)CC(=O)C(/C=N/c2nc(-c3ccccc3)cs2)=C(O)C1,growth inhibition,[1]; at 1.2 µM,1%
same,growth inhibition,[1]; at 3.7 µM,5%
same,growth inhibition,[1]; at 11.0 µM,19%
same,growth inhibition,[1]; at 33.0 µM,41%
same,growth inhibition,[1]; at 100.0 µM,84% (active)
same,growth inhibition,[2]; at 1.2 µM,2%
same,growth inhibition,[2]; at 3.7 µM,2%
same,growth inhibition,[2]; at 11.0 µM,6%
same,growth inhibition,[2]; at 33.0 µM,22%
same,growth inhibition,[2]; at 100.0 µM,54%
same,growth inhibition,[3]; at 1.2 µM,-1%
same,growth inhibition,[3]; at 3.7 µM,1%
same,growth inhibition,[3]; at 11.0 µM,12%
same,growth inhibition,[3]; at 33.0 µM,27%
same,growth inhibition,[3]; at 100.0 µM,34%
same,growth inhibition,[4]; at 1.2 µM,-1%
same,growth inhibition,[4]; at 3.7 µM,-2%
same,growth inhibition,[4]; at 11.0 µM,5%
same,growth inhibition,[4]; at 33.0 µM,22%
same,growth inhibition,[4]; at 100.0 µM,77% (active)
same,growth inhibition,[5]; at 1.2 µM,-5%
same,growth inhibition,[5]; at 3.7 µM,-13%
same,growth inhibition,[5]; [17],-3%
same,growth inhibition,[5]; at 11.0 µM,-4%
same,growth inhibition,[5]; at 33.0 µM,40%
same,growth inhibition,[5]; [18],57%
same,growth inhibition,[5]; at 50.0 µM,89.9% (active)
same,growth inhibition,[5]; at 100.0 µM,84% (active)
same,growth inhibition,[6]; at 1.2 µM,2%
same,growth inhibition,[6]; at 3.7 µM,2%
same,growth inhibition,[6]; [17],0%
same,growth inhibition,[6]; at 11.0 µM,8%
same,growth inhibition,[6]; at 33.0 µM,35%
same,growth inhibition,[6]; [18],32%
same,growth inhibition,[6]; at 50.0 µM,20.1%
same,growth inhibition,[6]; at 100.0 µM,76% (active)
same,growth inhibition,[7]; at 1.2 µM,3%
same,growth inhibition,[7]; at 3.7 µM,5%
same,growth inhibition,[7]; at 11.0 µM,17%
same,growth inhibition,[7]; at 33.0 µM,45%
same,growth inhibition,[7]; at 100.0 µM,83% (active)
same,growth inhibition,[8]; [17],-5%
same,growth inhibition,[8]; [18],38%
same,growth inhibition,[8]; at 50.0 µM,94.2% (active)
same,growth inhibition,[9]; at 1.2 µM,-4%
same,growth inhibition,[9]; at 3.7 µM,-5%
same,growth inhibition,[9]; at 11.0 µM,1%
same,growth inhibition,[9]; at 33.0 µM,25%
same,growth inhibition,[9]; at 100.0 µM,61%
same,growth inhibition,[10]; [17],35%
same,growth inhibition,[10]; [18],21%
same,growth inhibition,[10]; at 50.0 µM,45.4%
same,growth inhibition,[11]; at 1.2 µM,-2%
same,growth inhibition,[11]; at 3.7 µM,-3%
same,growth inhibition,[11]; [17],-19%
same,growth inhibition,[11]; at 11.0 µM,-1%
same,growth inhibition,[11]; at 33.0 µM,23%
same,growth inhibition,[11]; [18],19%
same,growth inhibition,[11]; at 50.0 µM,75.1% (active)
same,growth inhibition,[11]; at 100.0 µM,68%
same,growth inhibition,[12]; at 1.2 µM,-2%
same,growth inhibition,[12]; at 3.7 µM,1%
same,growth inhibition,[12]; at 11.0 µM,7%
same,growth inhibition,[12]; at 33.0 µM,36%
same,growth inhibition,[12]; at 100.0 µM,82% (active)
same,growth inhibition,[13]; at 1.2 µM,0%
same,growth inhibition,[13]; at 3.7 µM,3%
same,growth inhibition,[13]; at 11.0 µM,12%
same,growth inhibition,[13]; at 33.0 µM,45%
same,growth inhibition,[13]; at 100.0 µM,81% (active)
same,growth inhibition,[14]; at 1.2 µM,2%
same,growth inhibition,[14]; at 3.7 µM,5%
same,growth inhibition,[14]; at 11.0 µM,26%
same,growth inhibition,[14]; at 33.0 µM,63%
same,growth inhibition,[14]; at 100.0 µM,83% (active)
same,growth inhibition,[15]; [17],10%
same,growth inhibition,[15]; [18],87% (active)
same,growth inhibition,[15]; at 50.0 µM,97% (active)
same,growth inhibition,[16]; at 1.2 µM,6%
same,growth inhibition,[16]; at 3.7 µM,22%
same,growth inhibition,[16]; at 11.0 µM,72% (active)
same,growth inhibition,[16]; at 33.0 µM,88% (active)
same,growth inhibition,[16]; at 100.0 µM,91% (active)
CCOC(=O)C1N=[N+](c2ccccc2)C(=O)/C1=C\n1c(=S)[nH]c2ccc([N+](=O)[O-])cc21 (stereo not drawn),growth inhibition,[1]; at 1.2 µM,0%
same,growth inhibition,[1]; at 3.7 µM,1%
same,growth inhibition,[1]; at 11.0 µM,2%
same,growth inhibition,[1]; at 33.0 µM,0%
same,growth inhibition,[1]; at 100.0 µM,9%
same,growth inhibition,[2]; at 1.2 µM,1%
same,growth inhibition,[2]; at 3.7 µM,3%
same,growth inhibition,[2]; at 11.0 µM,2%
same,growth inhibition,[2]; at 33.0 µM,3%
same,growth inhibition,[2]; at 100.0 µM,6%
same,growth inhibition,[3]; at 1.2 µM,0%
same,growth inhibition,[3]; at 3.7 µM,1%
same,growth inhibition,[3]; at 11.0 µM,4%
same,growth inhibition,[3]; at 33.0 µM,2%
same,growth inhibition,[3]; at 100.0 µM,6%
same,growth inhibition,[4]; at 1.2 µM,-1%
same,growth inhibition,[4]; at 3.7 µM,-1%
same,growth inhibition,[4]; at 11.0 µM,0%
same,growth inhibition,[4]; at 33.0 µM,-11%
same,growth inhibition,[4]; at 100.0 µM,5%
same,growth inhibition,[5]; at 1.2 µM,-6%
same,growth inhibition,[5]; at 3.7 µM,-14%
same,growth inhibition,[5]; [17],21%
same,growth inhibition,[5]; at 11.0 µM,-18%
same,growth inhibition,[5]; at 33.0 µM,3%
same,growth inhibition,[5]; [18],94% (active)
same,growth inhibition,[5]; at 50.0 µM,5.15%
same,growth inhibition,[5]; at 100.0 µM,7%
same,growth inhibition,[6]; at 1.2 µM,1%
same,growth inhibition,[6]; at 3.7 µM,1%
same,growth inhibition,[6]; [17],13%
same,growth inhibition,[6]; at 11.0 µM,2%
same,growth inhibition,[6]; at 33.0 µM,7%
same,growth inhibition,[6]; [18],96% (active)
same,growth inhibition,[6]; at 50.0 µM,17.2%
same,growth inhibition,[6]; at 100.0 µM,9%
same,growth inhibition,[7]; at 1.2 µM,0%
same,growth inhibition,[7]; at 3.7 µM,-2%
same,growth inhibition,[7]; at 11.0 µM,1%
same,growth inhibition,[7]; at 33.0 µM,2%
same,growth inhibition,[7]; at 100.0 µM,8%
same,growth inhibition,[8]; [17],-4%
same,growth inhibition,[8]; [18],63%
same,growth inhibition,[8]; at 50.0 µM,19.9%
same,growth inhibition,[9]; at 1.2 µM,1%
same,growth inhibition,[9]; at 3.7 µM,-1%
same,growth inhibition,[9]; at 11.0 µM,-1%
same,growth inhibition,[9]; at 33.0 µM,4%
same,growth inhibition,[9]; at 100.0 µM,3%
same,growth inhibition,[10]; [17],53%
same,growth inhibition,[10]; [18],95% (active)
same,growth inhibition,[10]; at 50.0 µM,47.9%
same,growth inhibition,[11]; at 1.2 µM,-7%
same,growth inhibition,[11]; at 3.7 µM,1%
same,growth inhibition,[11]; [17],97% (active)
same,growth inhibition,[11]; at 11.0 µM,1%
same,growth inhibition,[11]; at 33.0 µM,3%
same,growth inhibition,[11]; [18],99% (active)
same,growth inhibition,[11]; at 50.0 µM,20.8%
same,growth inhibition,[11]; at 100.0 µM,3%
same,growth inhibition,[12]; at 1.2 µM,0%
same,growth inhibition,[12]; at 3.7 µM,0%
same,growth inhibition,[12]; at 11.0 µM,-1%
same,growth inhibition,[12]; at 33.0 µM,1%
same,growth inhibition,[12]; at 100.0 µM,3%
same,growth inhibition,[13]; at 1.2 µM,0%
same,growth inhibition,[13]; at 3.7 µM,1%
same,growth inhibition,[13]; at 11.0 µM,2%
same,growth inhibition,[13]; at 33.0 µM,4%
same,growth inhibition,[13]; at 100.0 µM,8%
same,growth inhibition,[14]; at 1.2 µM,0%
same,growth inhibition,[14]; at 3.7 µM,1%
same,growth inhibition,[14]; at 11.0 µM,-9%
same,growth inhibition,[14]; at 33.0 µM,8%
same,growth inhibition,[14]; at 100.0 µM,16%
same,growth inhibition,[16]; at 1.2 µM,-2%
same,growth inhibition,[16]; at 3.7 µM,1%
same,growth inhibition,[16]; at 11.0 µM,3%
same,growth inhibition,[16]; at 33.0 µM,7%
same,growth inhibition,[16]; at 100.0 µM,15%
